Data reported in PubChem BioAssay AID1159580 (chemical genetic matrix, 2015).
Where “and” joins values, the source holds several entries; their conditions need not be identical. Identical values can stand only once. The whole screen tested about 5,500 compounds, of which about 2,000 (36%) were called active. Inconclusive results (about 18%) are left out. No stated cut-off is given here; in the data, active means normalized growth mostly below about 0.91 (no sharp cut-off); inconclusive means no clear call, values can overlap the other calls; inactive means mostly above about 0.92. The list shows a part of the results.

Test: chemical genetic growth profiling, strain panel (AID 1159580);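 further: tested at 20 µM; growth read once vehicle control cultures reached saturation at 30 °C; 1 = growth at the plate median or of vehicle wells; lower values mean less growth of the strain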
Conditions: S. cerevisiae deletion strains, growth OD

Measured: normalized growth

CC(=O)OCC(CCn1cnc2cnc(N)nc21)COC(C)=O
inactive: locus YAL013W, strain DEP1, active compounds read low 0.988 | locus YAL021C, strain ccr4, active compounds read low 1.01 | locus YAL026C, strain drs2, active compounds read low 1 | locus YAL030W, strain snc1, active compounds read low 0.982 | locus YBL061C, strain skt5, active compounds read low 0.989 | locus YBR009C, strain hhf1, active compounds read low 1 | locus YBR021W, strain FUR4, active compounds read low 1.01 | locus YBR023C, strain chs3, active compounds read low 0.998 | locus YBR171W, strain sec66, active compounds read low 0.982 | locus YBR229C, strain ROT2, active compounds read low 0.989 | locus YBR231C, strain swc5, active compounds read low 0.971 | locus YBR279W, strain paf1, active compounds read low 0.986 | locus YCL011C, strain gbp2, active compounds read low 0.994 | locus YCL016C, strain dcc1, active compounds read low 0.998 | locus YCL029C, strain bik1, active compounds read low 0.965 | locus YCL061C, strain MRC1, active compounds read low 0.991 | locus YCL069W, strain vba3, active compounds read low 0.988 | locus YCR088W, strain abp1, active compounds read low 0.988 | locus YDL005C, strain med2, active compounds read low 0.991 | locus YDL035C, strain GPR1, active compounds read low 0.994 | locus YDL040C, strain nat1, active compounds read low 0.993 | locus YDL074C, strain BRE1, active compounds read low 1.01 | locus YDL101C, strain DUN1, active compounds read low 0.985 | locus YDL134C, strain PPH21, active compounds read low 0.997 | locus YDL185W, strain tfp1, active compounds read low 0.967 | locus YDL192W, strain arf1, active compounds read low 0.971 | locus YDR001C, strain nth1, active compounds read low 0.988 | locus YDR069C, strain doa4, active compounds read low 0.972 | locus YDR101C, strain arx1, active compounds read low 0.983 | locus YDR137W, strain rgp1, active compounds read low 1.01 | locus YDR150W, strain NUM1, active compounds read low 0.993 | locus YDR159W, strain sac3, active compounds read low 1.01 | locus YDR162C, strain NBP2, active compounds read low 0.996 | locus YDR195W, strain ref2 0.941 | locus YDR297W, strain sur2, active compounds read low 0.987 | locus YDR318W, strain mcm21, active compounds read low 0.979 | locus YDR334W, strain swr1, active compounds read low 1 | locus YDR335W, strain msn5, active compounds read low 0.99 | locus YDR388W, active compounds read low 0.969 | locus YDR392W, strain spt3, active compounds read low 0.995 | locus YDR502C, strain sam2, active compounds read low 0.993 | locus YEL003W, strain gim4, active compounds read low 0.984 | locus YEL037C, strain rad23, active compounds read low 1 | locus YEL061C, strain CIN8 (second series), active compounds read low 0.988 | locus YEL061C, strain CIN8, active compounds read low 0.992 | locus YER015W, strain faa2, active compounds read low 1 | locus YER016W, strain bim1, active compounds read low 0.987 | locus YER110C, active compounds read low 0.974 | locus YER111C, strain swi4, active compounds read low 0.972 | locus YER155C, strain BEM2 (second series), active compounds read low 0.959 | locus YER155C, strain BEM2, active compounds read low 0.993 | locus YER167W, strain BCK2, active compounds read low 0.989 | locus YFR010W, strain ubp6, active compounds read low 0.98 | locus YGL078C, strain dbp3, active compounds read low 0.967 | locus YGL086W, strain mad1, active compounds read low 0.984 | locus YGL167C, strain pmr1, active compounds read low 0.987 | locus YGL173C, strain kem1, active compounds read low 1 | locus YGL227W, strain vid30, active compounds read low 0.979 | locus YGL240W, strain doc1, active compounds read low 0.966 | locus YGL248W, strain PDE1, active compounds read low 0.987 | locus YGL253W, strain hxk2, active compounds read low 0.996 | locus YGR078C, strain PAC10, active compounds read low 1.01 | locus YGR135W, strain pre9, active compounds read low 0.974 | locus YGR229C, strain SMI1, active compounds read low 1.01 | locus YGR252W, strain gcn5, active compounds read low 1.08 | locus YHR013C, strain ard1, active compounds read low 1 | locus YHR027C, strain rpn1, active compounds read low 0.989 | locus YHR030C, strain SLT2, active compounds read low 0.984 and 0.946 | locus YHR079C, strain IRE1 (second series), active compounds read low 0.961 | locus YHR079C, strain IRE1, active compounds read low 0.957 | locus YHR094C, strain hxt1, active compounds read low 0.973 | locus YHR129C, strain ARP1, active compounds read low 0.991 | locus YHR142W, strain chs7, active compounds read low 1 | locus YHR200W, strain rpn10, active compounds read low 0.973 | locus YIL066C, strain RNR3, active compounds read low 0.994 | locus YIL073C, strain SPO22, active compounds read low 0.952 | locus YIL125W, strain kgd1, active compounds read low 0.97 | locus YIR030C, strain dcg1, active compounds read low 0.976 | locus YJL092W, strain hpr5, active compounds read low 0.982 | locus YJL095W, strain BCK1 (second series), active compounds read low 0.987 | locus YJL095W, strain BCK1, active compounds read low 0.99 and 0.992 | locus YJL115W, strain asf1, active compounds read low 0.979 | locus YJL129C, strain trk1, active compounds read low 0.973 | locus YJL134W, strain LCB3, active compounds read low 0.985 | locus YJL154C, strain vps35, active compounds read low 0.997 | locus YJL164C, strain tpk1, active compounds read low 1.01 | locus YJL166W, strain qcr8, active compounds read low 0.984 | locus YJL168C, strain set2, active compounds read low 0.974 | locus YJL187C, strain SWE1 (second series), active compounds read low 0.984 | locus YJR043C, strain POL32, active compounds read low 0.976 | locus YJR066W, strain TOR1, active compounds read low 0.934
